The whole screen tested about 5,500 compounds, of which about 2,000 (36%) were called active. About 18% were inconclusive and are not listed. No stated cut-off is given here; in the data, active means normalized growth mostly below about 0.91 (no sharp cut-off); inconclusive means no clear call, values can overlap the other calls; inactive means mostly above about 0.92. Some of the results follow.
Experiment: chemical genetic growth profiling, strain panel (AID 1159580);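 further: tested at 20 µM; growth read once vehicle control cultures reached saturation at 30 °C; 1 = growth at the plate median or of vehicle wells; lower values mean less growth of the strain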
Conditions: growth OD

Measured: normalized growth

Cc1ccc2c(c1)CC[C@H]1CC(=O)CC[C@]21C
active: S. cerevisiae deletion strains, locus YNL307C, strain MCK1, active compounds read low 0.889
inactive: S. cerevisiae deletion strains, locus YKL009W, strain mrt4, active compounds read low 0.982 | S. cerevisiae deletion strains, locus YKL068W, active compounds read low 0.991 | S. cerevisiae deletion strains, locus YKL085W, strain MDH1 (second series), active compounds read low 0.973 | S. cerevisiae deletion strains, locus YKL085W, strain MDH1, active compounds read low 0.973 | S. cerevisiae deletion strains, locus YKL160W, strain elf1, active compounds read low 1.01 | S. cerevisiae deletion strains, locus YKL190W, strain CNB1, active compounds read low 0.997 | S. cerevisiae deletion strains, locus YKR001C, strain vps1, active compounds read low 0.953 | S. cerevisiae deletion strains, locus YKR026C, strain gcn3, active compounds read low 1.01 | S. cerevisiae deletion strains, locus YKR091W, strain srl3, active compounds read low 1 | S. cerevisiae deletion strains, locus YLL001W, strain dnm1, active compounds read low 0.999 | S. cerevisiae deletion strains, locus YLL026W, active compounds read low 1.01 | S. cerevisiae deletion strains, locus YLL041C, strain sdh2, active compounds read low 0.991 | S. cerevisiae deletion strains, locus YLR027C, strain aat2, active compounds read low 0.989 | S. cerevisiae deletion strains, locus YLR039C, strain RIC1, active compounds read low 0.925 | S. cerevisiae deletion strains, locus YLR058C, strain SHM2, active compounds read low 0.998 | S. cerevisiae deletion strains, locus YLR102C, strain apc9, active compounds read low 0.983 | S. cerevisiae deletion strains, locus YLR113W, strain HOG1, active compounds read low 0.975 | S. cerevisiae deletion strains, locus YLR221C, strain rsa3, active compounds read low 0.995 | S. cerevisiae deletion strains, locus YLR258W, strain gsy2, active compounds read low 1 | S. cerevisiae deletion strains, locus YLR262C, strain YPT6 (second series), active compounds read low 0.942 | S. cerevisiae deletion strains, locus YLR262C, strain YPT6, active compounds read low 0.917 | S. cerevisiae deletion strains, locus YLR268W, strain sec22, active compounds read low 1.01 | S. cerevisiae deletion strains, locus YLR320W, strain mms22, active compounds read low 0.977 | S. cerevisiae deletion strains, locus YLR330W, strain CHS5, active compounds read low 0.991 | S. cerevisiae deletion strains, locus YLR342W, strain FKS1 (second series), active compounds read low 0.94 | S. cerevisiae deletion strains, locus YLR342W, strain FKS1, active compounds read low 0.997 | S. cerevisiae deletion strains, locus YLR357W, strain rsc2, active compounds read low 1.01 | S. cerevisiae deletion strains, locus YLR370C, strain arc18, active compounds read low 1.02 | S. cerevisiae deletion strains, locus YLR371W, strain rom2, active compounds read low 0.972 | S. cerevisiae deletion strains, locus YLR384C, strain iki3, active compounds read low 1.01 | S. cerevisiae deletion strains, locus YLR418C, strain cdc73, active compounds read low 0.923 | S. cerevisiae deletion strains, locus YML016C, strain PPZ1, active compounds read low 0.984 | S. cerevisiae deletion strains, locus YML032C, strain rad52, active compounds read low 0.972 | S. cerevisiae deletion strains, locus YML120C, strain ndi1, active compounds read low 0.986 | S. cerevisiae deletion strains, locus YML124C, strain tub3, active compounds read low 0.98 | S. cerevisiae deletion strains, locus YMR058W, strain fet3, active compounds read low 1.01 | S. cerevisiae deletion strains, locus YMR078C, strain ctf18, active compounds read low 0.969 | S. cerevisiae deletion strains, locus YMR125W, strain sto1, active compounds read low 1 | S. cerevisiae deletion strains, locus YMR129W, active compounds read low 1.01 | S. cerevisiae deletion strains, locus YMR205C, strain PFK2, active compounds read low 1 | S. cerevisiae deletion strains, locus YMR223W, strain ubp8, active compounds read low 0.966 | S. cerevisiae deletion strains, locus YMR231W, strain pep5, active compounds read low 0.997 | S. cerevisiae deletion strains, locus YMR263W, strain SAP30, active compounds read low 1.01 | S. cerevisiae deletion strains, locus YMR307W, strain GAS1, active compounds read low 0.908 | S. cerevisiae deletion strains, locus YNL067W, strain RPL9B, active compounds read low 0.999 | S. cerevisiae deletion strains, locus YNL071W, strain lat1, active compounds read low 0.999 | S. cerevisiae deletion strains, locus YNL128W, strain TEP1, active compounds read low 1.01 | S. cerevisiae deletion strains, locus YNL153C, strain GIM3, active compounds read low 1.02 | S. cerevisiae deletion strains, locus YNL183C, strain NPR1, active compounds read low 0.907 | S. cerevisiae deletion strains, locus YNL209W, strain ssb2, active compounds read low 0.998 | S. cerevisiae deletion strains, locus YNL233W, strain BNI4, active compounds read low 0.979 | S. cerevisiae deletion strains, locus YNL248C, strain rpa49, active compounds read low 0.99 | S. cerevisiae deletion strains, locus YNL250W, strain rad50, active compounds read low 0.979 | S. cerevisiae deletion strains, locus YNL271C, strain bni1, active compounds read low 0.96 | S. cerevisiae deletion strains, locus YNL298W, strain CLA4, active compounds read low 0.987 | S. cerevisiae deletion strains, locus YNL322C, strain KRE1 (second series), active compounds read low 1 | S. cerevisiae deletion strains, locus YNL322C, strain KRE1, active compounds read low 1 | S. cerevisiae deletion strains, locus YNR049C, strain mso1, active compounds read low 1 | S. cerevisiae deletion strains, locus YNR052C, strain pop2, active compounds read low 0.976 | S. cerevisiae deletion strains, locus YOL006C, strain TOP1, active compounds read low 0.878 | S. cerevisiae deletion strains, locus YOL012C, strain htz1 1.46 | S. cerevisiae deletion strains, locus YOL147C, strain pex11, active compounds read low 0.981 | S. cerevisiae deletion strains, locus YOR001W, strain rrp6, active compounds read low 0.981 | S. cerevisiae deletion strains, locus YOR061W, strain CKA2, active compounds read low 0.998 | S. cerevisiae deletion strains, locus YOR069W, strain VPS5, active compounds read low 0.998 | S. cerevisiae deletion strains, locus YOR070C, strain gyp1, active compounds read low 1 | S. cerevisiae deletion strains, locus YOR080W, strain dia2, active compounds read low 0.994 | S. cerevisiae deletion strains, locus YOR083W, strain WHI5, active compounds read low 1 | S. cerevisiae deletion strains, locus YOR106W, strain vam3, active compounds read low 0.998 | S. cerevisiae deletion strains, locus YOR136W, strain idh2, active compounds read low 0.993 | S. cerevisiae deletion strains, locus YOR144C, strain elg1, active compounds read low 0.976 | S. cerevisiae deletion strains, locus YOR184W, strain ser1, active compounds read low 0.895 | S. cerevisiae deletion strains, locus YOR231W, strain MKK1, active compounds read low 0.981 | S. cerevisiae deletion strains, locus YOR265W, strain rbl2, active compounds read low 1 | S. cerevisiae deletion strains, locus YOR270C, strain vph1, active compounds read low 0.889 | S. cerevisiae deletion strains, locus YOR290C, strain snf2, active compounds read low 1.01 | S. cerevisiae deletion strains, locus YOR316C, strain cot1, active compounds read low 0.982 | S. cerevisiae deletion strains, locus YPL051W, strain arl3, active compounds read low 1.01 | S. cerevisiae deletion strains, locus YPL055C, strain LGE1, active compounds read low 0.99 | S. cerevisiae deletion strains, locus YPL078C, strain atp4, active compounds read low 0.993 | S. cerevisiae deletion strains, locus YPL106C, strain sse1, active compounds read low 1.03 | S. cerevisiae deletion strains, locus YPL240C, strain hsp82, active compounds read low 1 | S. cerevisiae deletion strains, locus YPL241C, strain CIN2, active compounds read low 0.993 | S. cerevisiae deletion strains, locus YPL256C, strain CLN2, active compounds read low 0.965 | S. cerevisiae deletion strains, locus YPR119W, strain clb2, active compounds read low 0.98 | S. cerevisiae deletion strains, locus YPR141C, strain kar3, active compounds read low 0.976 | S. cerevisiae deletion strains, locus YPR163C, strain tif3, active compounds read low 0.974 | S. cerevisiae deletion strains, locus YPR167C, strain met16, active compounds read low 0.982 | S. cerevisiae deletion strains, strain wtn01, active compounds read low 0.975 | S. cerevisiae strains, strain wild type, active compounds read low 0.994

Source: PubChem BioAssay AID1159580 (chemical genetic matrix, 2015)
